Sampled rows, rich in hits. Any-hit rate of the full collection: about 4.1%.
p-CIP stab down: lowers stability of the mouse p/CIP coactivator protein; Q05BA5; F442A p/CIP-EGFP cells, EGFP fluorescence, 16 h; decrease of EGFP signal, % at 10 µM; hit rate 0.01% among 290,000;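 active means EGFP signal decrease of at least 30% at 10 µM or well 3 SD below plate mean, unless failing retest; inactive means the rest, including hits failing retest or dose response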
Target sequence (Q05BA5 1-1403): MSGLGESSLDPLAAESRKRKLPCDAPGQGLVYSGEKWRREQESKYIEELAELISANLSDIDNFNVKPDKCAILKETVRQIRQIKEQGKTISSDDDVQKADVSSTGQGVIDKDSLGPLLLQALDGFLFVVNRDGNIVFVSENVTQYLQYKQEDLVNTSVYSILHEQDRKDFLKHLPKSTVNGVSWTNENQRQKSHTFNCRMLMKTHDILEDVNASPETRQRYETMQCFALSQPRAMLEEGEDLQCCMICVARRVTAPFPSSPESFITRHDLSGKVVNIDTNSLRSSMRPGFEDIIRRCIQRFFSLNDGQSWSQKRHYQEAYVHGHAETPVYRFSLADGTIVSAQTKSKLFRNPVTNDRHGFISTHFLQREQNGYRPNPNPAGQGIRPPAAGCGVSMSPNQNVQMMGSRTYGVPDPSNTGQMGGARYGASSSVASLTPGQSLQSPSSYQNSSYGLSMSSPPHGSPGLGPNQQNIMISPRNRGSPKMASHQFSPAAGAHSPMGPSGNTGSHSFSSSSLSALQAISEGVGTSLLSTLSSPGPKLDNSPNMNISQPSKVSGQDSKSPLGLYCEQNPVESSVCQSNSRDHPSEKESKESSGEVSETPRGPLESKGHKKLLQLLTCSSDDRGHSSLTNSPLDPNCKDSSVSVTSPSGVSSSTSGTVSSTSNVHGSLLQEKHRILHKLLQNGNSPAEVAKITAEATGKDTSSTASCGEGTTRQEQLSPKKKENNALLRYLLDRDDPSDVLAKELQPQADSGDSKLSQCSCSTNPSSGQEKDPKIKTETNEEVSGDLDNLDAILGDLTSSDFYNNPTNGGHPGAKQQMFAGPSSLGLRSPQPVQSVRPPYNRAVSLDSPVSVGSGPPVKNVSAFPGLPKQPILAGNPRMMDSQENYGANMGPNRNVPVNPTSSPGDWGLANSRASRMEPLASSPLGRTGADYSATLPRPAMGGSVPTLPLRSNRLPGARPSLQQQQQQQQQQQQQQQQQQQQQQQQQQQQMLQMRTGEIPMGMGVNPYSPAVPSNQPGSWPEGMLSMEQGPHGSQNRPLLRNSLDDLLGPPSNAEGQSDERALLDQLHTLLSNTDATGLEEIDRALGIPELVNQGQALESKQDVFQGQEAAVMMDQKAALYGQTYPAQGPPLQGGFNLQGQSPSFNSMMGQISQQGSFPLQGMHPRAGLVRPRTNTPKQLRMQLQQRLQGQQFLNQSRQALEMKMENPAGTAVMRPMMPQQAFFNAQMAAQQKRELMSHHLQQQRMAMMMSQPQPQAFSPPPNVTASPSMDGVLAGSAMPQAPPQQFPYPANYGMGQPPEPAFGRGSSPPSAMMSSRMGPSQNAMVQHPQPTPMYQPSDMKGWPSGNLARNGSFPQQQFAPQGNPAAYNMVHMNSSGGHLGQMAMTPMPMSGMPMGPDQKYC
MIN6 prolif: inducers of beta-cell replication in MIN6 cells; MIN6 cells proliferation, ATPlite luminescence, 48 h; cells starved in 0.2% serum; 100% = growth in 10% serum; proliferation, % at 10 µM; hit rate 0.29% among 330,000; AID 2380;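 active means compounds whose signal lies at least 3.5 SD above the mean of all wells on their plate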;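 further: 0% = DMSO-treated cells in low-serum medium and 100% = 10% serum control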
NR3A LBD binder: modulators (binders) of human NR3A ligand-binding domain. NR3A LBD differential scanning fluorimetry, Tm shift; 0% = protein alone, 100% = glycine-bound protein. Tm shift relative to glycine control, % at 25 µM. hit rate 2.5% among 340,000. AID 1259313;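 active means melting temperature shift of at least 10% of the positive control shift, at one fixed dose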
MPTP inh: blocks calcium-induced mitochondrial swelling. isolated mouse mitochondria, Ca2+ swelling absorbance, 30 min. inhibition, % at 10 µM. hit rate 1.4% among 360,000;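 active means inhibition of 50% or more, scaled per plate between neutral and stimulator controls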;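 further: 0% = DMSO wells given calcium and 100% = 1 mM EGTA wells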
FAS-TE inh: FAS thioesterase (human) inhibition; P49327; recombinant FAS-TE, OMFH fluorogenic substrate, fluorescence endpoint; hit rate 0.67% among 360,000; inhibition, % at 15 µM;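 active means compounds whose normalised, plate-corrected inhibition of enzyme fluorescence in the single-dose primary screen is 50% or more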;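 further: 0% = DMSO with enzyme and 100% = substrate without enzyme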
MPTP counter: membrane potential counter-screen of mitochondrial pore inhibitors | shares compounds with MPTP inh | isolated mitochondria, Rhodamine 123 fluorescence | inhibition, % at 10 µM | hit rate 78% among 5,000; in the data active means inhibition above about 22%;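 further: 0% = DMSO vehicle and 100% = positive control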
MPTP abs DR: MPTP inhibition, dose response swelling confirmation; shares compounds with MPTP inh; isolated mitochondria swelling, absorbance; IC50, µM; hit rate 58% among 780; AID 651561; in the data active means IC50 below about 20 µM
MPTP cs DR: active in counter-screen for permeability transition pore inhibitors; isolated mitochondria counterscreen, fluorescence read-out; hit rate 49% among 780; shares compounds with MPTP inh; IC50, µM; in the data active means IC50 below about 80 µM
The depositor's hits bear a star.

What do the screens show for `Cn1c2ccccc2c(=O)c2c(=O)n(C3CCCCCC3)c(C3CCCCC3)nc21`?
p-CIP stab down: -6; NR3A LBD binder: -8; MPTP inh: 88*; FAS-TE inh: 8; MPTP counter: 5

What do the screens show for `O=C(NCc1ccncc1)c1ccc(-c2ccc(F)c(F)c2)c2ccoc12`?
MPTP inh: 91*; FAS-TE inh: 1; MPTP counter: 87*

What do the screens show for `Cc1ccc(Cc2c(C3CCCCC3)nc3c(C)cc(Br)cn23)cc1`?
MPTP inh: 2; FAS-TE inh: 11

How did O=C(Nc1ccc2c(c1)OCCO2)C1c2ccccc2OCC(=O)N1Cc1ccco1 (stereo not given) do in these assays?
MPTP inh: -2; FAS-TE inh: -8

How did CN(C)CCCNS(=O)(=O)c1ccc(NC2CCCCCC2)c([N+](=O)[O-])c1 do in these assays?
p-CIP stab down: 5; MIN6 prolif: -4; NR3A LBD binder: -5; MPTP inh: 85*; FAS-TE inh: -6; MPTP counter: 81*

Results for O=C1Cc2ccccc2Sc2cc(OCCCN3CCCCC3)ccc21 ?
p-CIP stab down: -10; MIN6 prolif: 0; NR3A LBD binder: 1; MPTP inh: 71*; FAS-TE inh: -7; MPTP counter: -13; MPTP abs DR: 9.9*; MPTP cs DR: >80

What do the screens show for `COc1c(F)c(F)c(C(=O)Nc2ccc(N3CCN(Cc4ccccc4)CC3)cc2)c(F)c1F`?
p-CIP stab down: -4; MIN6 prolif: -4; NR3A LBD binder: -4; MPTP inh: -1; FAS-TE inh: 23

How did CC(=O)NC(CC(=O)NNC(=O)C(C)Oc1ccccc1F)c1ccccc1 (stereo not given) do in these assays?
MIN6 prolif: 1; NR3A LBD binder: 2; MPTP inh: -2; FAS-TE inh: -6

How did CCCCc1ccc(NC(=S)NCCc2ccc(F)cc2)cc1 do in these assays?
p-CIP stab down: 5; MIN6 prolif: -6; NR3A LBD binder: 10; MPTP inh: 82*; FAS-TE inh: 15; MPTP counter: 105*

How did Cc1ccc(NC(=O)CCNC(=O)c2ccc([N+](=O)[O-])cc2)cc1S(=O)(=O)N(C)C do in these assays?
p-CIP stab down: 8; MIN6 prolif: -3; NR3A LBD binder: -1; MPTP inh: -1; FAS-TE inh: 12

How did CCOC(=O)CSc1nnc(NCC(=O)OC(C)C)c(=O)[nH]1 do in these assays?
p-CIP stab down: -9; MIN6 prolif: -1; NR3A LBD binder: -1; MPTP inh: 63*; FAS-TE inh: 37; MPTP counter: -2; MPTP abs DR: >100; MPTP cs DR: >80

What do the screens show for `O=C1c2ccccc2C2=Nc3ccccc3SC(c3ccc(Cl)cc3)C12` (stereo not given)?
p-CIP stab down: 6; MIN6 prolif: 0; NR3A LBD binder: 1; MPTP inh: 89*; FAS-TE inh: 12; MPTP counter: 56*

What do the screens show for `COc1cccc(CNc2nc3cc(-c4cccc(C(=O)NCCO)c4)sc3c(=O)n2C)c1`?
MPTP inh: 0; FAS-TE inh: 7

How did CCCn1c(/N=C/c2c[nH]c3ccccc23)nc2ccccc21 do in these assays?
p-CIP stab down: -2; MIN6 prolif: -1; NR3A LBD binder: 6; MPTP inh: 6; FAS-TE inh: 1

Results for Cc1ccc(NC(=O)C(=O)NCc2ccc(/C=C(/C#N)C(=O)NCc3cccnc3)o2)cc1C ?
p-CIP stab down: -5; MIN6 prolif: -4; NR3A LBD binder: -1; MPTP inh: 60*; FAS-TE inh: -6; MPTP counter: 76*

How did O=C(CCNC(=O)c1ccc(Cl)cc1)Nc1c(F)c(F)cc(F)c1F do in these assays?
p-CIP stab down: 4; MIN6 prolif: 2; NR3A LBD binder: -1; MPTP inh: 1; FAS-TE inh: -3

What do the screens show for `CCOC(=O)[C@]12CCC=C1N(CCC1=CCCCC1)C(=O)[C@H](CC(=O)N1CCOCC1)C2`?
MPTP inh: 0; FAS-TE inh: -12

How did Cc1nc(Nc2ccc(F)cc2)[nH]c(=O)c1CCC(C)C do in these assays?
p-CIP stab down: -18; MIN6 prolif: -5; NR3A LBD binder: -5; MPTP inh: 95*; FAS-TE inh: 5; MPTP counter: 77*

Results for CC1=C(C(=O)N(C(C)C)C(C)C)CC(CC(=O)NCCN2CCOCC2)C(=O)N1Cc1ccc(C(C)(C)C)cc1 (stereo not given) ?
MPTP inh: 1; FAS-TE inh: 3

Results for CCN1/C(=C/c2ccc3cc(C)ccc3[n+]2CC)Sc2cc(C)ccc21 ?
p-CIP stab down: -725; NR3A LBD binder: 0; MPTP inh: 98*; FAS-TE inh: -37; MPTP counter: 103*

Results for Cc1ccc(Nc2cc(C)nc(NCc3ccccc3)n2)cc1 ?
p-CIP stab down: 5; MIN6 prolif: -6; NR3A LBD binder: -3; MPTP inh: 56*; FAS-TE inh: -5; MPTP counter: 45*

How did Cc1ccc(SCc2nnc(NC(=O)c3ccccc3)s2)cc1 do in these assays?
p-CIP stab down: 6; MIN6 prolif: -2; NR3A LBD binder: -1; MPTP inh: -1; FAS-TE inh: -9

How did CN(C)CCCN(C(=O)CCc1ccccc1)c1nc2ccc(Cl)cc2s1 do in these assays?
p-CIP stab down: -2; MIN6 prolif: -5; NR3A LBD binder: 1; MPTP inh: 93*; FAS-TE inh: 16; MPTP counter: -17

What do the screens show for `COc1ccc(NC(=O)c2nc[nH]c2C(=O)N(C)CCO)cc1`?
MPTP inh: 0; FAS-TE inh: -6

How did COc1ccc(C2SCC(=O)N2CCc2ccc(OC)c(OC)c2)cc1 (stereo not given) do in these assays?
p-CIP stab down: -24; MIN6 prolif: -2; NR3A LBD binder: 1; MPTP inh: 71*; FAS-TE inh: -5; MPTP counter: 33*

What do the screens show for `CCOC(=O)C1=C(O)c2ccccc2C(=O)/C1=C\c1ccc(CC)cc1`?
p-CIP stab down: -26; NR3A LBD binder: -8; MPTP inh: 67*; FAS-TE inh: 32; MPTP counter: 77*

Source: PubChem (Sanford-Burnham Center for Chemical Genomics)
